According to the supplement of paper PMC10849652:
About 8,800 targets were measured; listed, in parts, are those with a hit and a random draw of the rest. About 0.5% of all pairs of compound and target were hits. Values without a mark were called inactive.

Key:
Assay in all cases: log2 fold change, soluble protein after heating vs DMSO (PISA); higher = thermal stabilisation; K562 lysate, 10 uM; active = over 0.2 and 3.5 SD of the protein, either way, in both replicates (recomputed)
erlotinib = compound: C#Cc1cccc(Nc2ncnc3cc(OCCOC)c(OCCOC)cc23)c1 [erlotinib]
Outline: (§1)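 Quantification was by TMTpro 16plex LC-MS/MS with equalised channel sums, applied to the supernatant after 21,000xg for 90 min. Samples were crude K562 extract at 1 mg/mL protein in PBS pH 7.4 with 1 mM MgCl2, treated with 10 μM compound for 30 min, heated for 3 min across 48°C-58°C, pooled and brought to 0.5% NP-40 at 4°C. Values are log-two fold changes in thermal stability relative to solvent controls, from duplicates.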

[1] = compound: C/C(=N\NC(=O)C1=CC(=CC=C1)S(=O)(=O)N2CCOCC2)/C3=C(C=CC(=C3)Cl)O
Outline: as §1

[2] = compound: C1=CC(=CC=C1C2=NC3=C(N2)C=C(C=C3)C(=O)N)OC4=CC=C(C=C4)Cl
Outline: as §1

[3] = compound: C1=CC2=C(C=CC(=C2)/C=C\3/C(=O)NC(=NCC4=CC=CS4)S3)N=C1
Outline: as §1

[4] = compound: C1=CC2=NC=CN=C2C=C1/C=C/3\C(=O)NC(=O)S3
Outline: as §1

[5] = compound: C1=CC=C(C=C1)C2=NC(=C(N2)C3=CC=NC=C3)C4=CC(=C(C=C4)Cl)O
Outline: as §1

[6] = compound: C1=CC=C2C(=C1)C3=NNC4=CC=CC(=C43)C2=O
Outline: as §1

[7] = compound: C1CCN(C1)C(=O)NC2=CC=CC(=C2)NC3=NC=C(C(=N3)NCCC4=CN=CN4)Br
Outline: as §1

[8] = compound: C1CN(CCC1(CC2=CC=C(C=C2)Cl)N)C3=NC=NC4=C3C=CN4
Outline: as §1

IRAK-1-4 Inhibitor I = compound: C1COCCN1CCN2C3=CC=CC=C3N=C2NC(=O)C4=CC(=CC=C4)[N+](=O)[O-] [IRAK-1-4 Inhibitor I]
Outline: as §1

ibrutinib = compound: C=CC(=O)N1CCC[C@@H](n2nc(-c3ccc(Oc4ccccc4)cc3)c3c(N)ncnc32)C1 [ibrutinib]
Outline: as §1

[9] = compound: CC(=O)c1cnc2ccc(-c3cc(Cl)c(O)c(Cl)c3)nc2c1N[C@H]1CC[C@H](CN(C)C)CC1
Outline: as §1

ralimetinib = compound: CC(C)(C)Cn1c(N)nc2ccc(-c3[nH]c(C(C)(C)C)nc3-c3ccc(F)cc3)nc21 [ralimetinib]
Outline: as §1

[10] = compound: CC(C)(O)CC(=O)NCCn1ccc2ncnc(Nc3ccc(Oc4cccc(C(F)(F)F)c4)c(Cl)c3)c21
Outline: as §1

[11] = compound: CC(C)C1=C2N=C(C=C(N2N=C1)NCC3=CC=CC=C3)NCCCCCCN
Outline: as §1

[12] = compound: CC1=C(C(CC(=O)N1)C2=CC=C(C=C2)C(F)(F)F)C(=O)NC3=C(C=C4C(=C3)C=NN4)F
Outline: as §1

[13] = compound: CC1=C(C2=C(C=C1)C(=O)C3=CC=CC=C3N2CCCN)C
Outline: as §1

[14] = compound: CC1=C(C=C(C=C1)NC(=O)C2=CC(=CC=C2)C(C)(C)C#N)NC3=CC4=C(C=C3)N=CN(C4=O)C
Outline: as §1

[15] = compound: CC1=C(C=C(C=C1)NC(=O)C2=CC(=CC=C2)N(C)C)NC(=O)C3=CC=C(C=C3)O
Outline: as §1

[16] = compound: CC1=CC=C(C=C1)SC2=C3C=C(SC3=CN=C2)C(=O)N
Outline: as §1

UniProt O75419, sequence (O75419 whole entry, looked up): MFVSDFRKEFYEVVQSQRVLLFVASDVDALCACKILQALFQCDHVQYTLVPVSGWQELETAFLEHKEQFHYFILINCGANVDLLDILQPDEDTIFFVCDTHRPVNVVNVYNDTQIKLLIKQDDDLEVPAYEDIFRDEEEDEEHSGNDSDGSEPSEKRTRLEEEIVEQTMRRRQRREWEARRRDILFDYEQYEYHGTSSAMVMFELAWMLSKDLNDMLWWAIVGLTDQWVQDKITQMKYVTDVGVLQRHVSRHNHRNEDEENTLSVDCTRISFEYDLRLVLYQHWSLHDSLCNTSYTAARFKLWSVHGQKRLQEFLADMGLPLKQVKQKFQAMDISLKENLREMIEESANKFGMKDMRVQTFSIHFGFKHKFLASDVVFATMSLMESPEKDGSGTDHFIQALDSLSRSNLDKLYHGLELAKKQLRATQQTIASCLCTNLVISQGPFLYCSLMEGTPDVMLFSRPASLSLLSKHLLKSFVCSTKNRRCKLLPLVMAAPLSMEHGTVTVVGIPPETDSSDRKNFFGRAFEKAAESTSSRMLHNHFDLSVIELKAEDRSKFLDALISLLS
UniProt O75143, sequence (O75143 whole entry, looked up): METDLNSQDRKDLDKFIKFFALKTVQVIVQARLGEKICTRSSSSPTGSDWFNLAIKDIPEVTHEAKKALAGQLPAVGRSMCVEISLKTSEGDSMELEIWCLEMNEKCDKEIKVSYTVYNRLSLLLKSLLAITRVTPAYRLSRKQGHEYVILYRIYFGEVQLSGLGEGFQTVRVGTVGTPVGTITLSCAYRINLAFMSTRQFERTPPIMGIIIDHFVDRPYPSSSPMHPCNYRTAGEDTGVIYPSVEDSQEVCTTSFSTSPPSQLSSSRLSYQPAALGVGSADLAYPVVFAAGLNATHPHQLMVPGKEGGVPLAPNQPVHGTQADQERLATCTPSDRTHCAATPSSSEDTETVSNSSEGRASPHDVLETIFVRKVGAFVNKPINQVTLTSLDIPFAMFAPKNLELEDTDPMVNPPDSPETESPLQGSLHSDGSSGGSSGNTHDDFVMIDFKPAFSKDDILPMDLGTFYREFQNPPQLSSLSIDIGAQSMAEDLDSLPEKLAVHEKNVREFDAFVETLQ
UniProt O14965, sequence (O14965 whole entry, looked up): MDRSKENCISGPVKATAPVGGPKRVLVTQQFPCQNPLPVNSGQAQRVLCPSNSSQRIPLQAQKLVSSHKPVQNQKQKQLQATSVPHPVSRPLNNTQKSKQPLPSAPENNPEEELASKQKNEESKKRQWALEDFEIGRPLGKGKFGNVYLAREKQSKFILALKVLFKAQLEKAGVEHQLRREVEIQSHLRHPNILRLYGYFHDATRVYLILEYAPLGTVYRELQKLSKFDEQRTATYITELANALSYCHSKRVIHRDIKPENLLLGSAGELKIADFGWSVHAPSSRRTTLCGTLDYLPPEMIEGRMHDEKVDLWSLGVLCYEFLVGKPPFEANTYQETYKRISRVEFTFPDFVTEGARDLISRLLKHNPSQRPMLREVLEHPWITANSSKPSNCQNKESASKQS
UniProt Q9Y4P1, sequence (Q9Y4P1 whole entry, looked up): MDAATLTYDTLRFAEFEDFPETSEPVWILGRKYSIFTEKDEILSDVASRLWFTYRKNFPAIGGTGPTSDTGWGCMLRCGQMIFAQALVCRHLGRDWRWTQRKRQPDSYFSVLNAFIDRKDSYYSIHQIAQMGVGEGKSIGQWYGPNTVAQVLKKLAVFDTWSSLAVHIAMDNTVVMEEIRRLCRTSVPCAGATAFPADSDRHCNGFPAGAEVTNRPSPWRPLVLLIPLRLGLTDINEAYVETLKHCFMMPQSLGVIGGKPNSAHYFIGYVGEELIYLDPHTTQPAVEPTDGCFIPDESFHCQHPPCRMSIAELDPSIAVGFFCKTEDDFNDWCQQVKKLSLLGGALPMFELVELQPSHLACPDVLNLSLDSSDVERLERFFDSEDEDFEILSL
UniProt P49918, sequence (P49918 whole entry, looked up): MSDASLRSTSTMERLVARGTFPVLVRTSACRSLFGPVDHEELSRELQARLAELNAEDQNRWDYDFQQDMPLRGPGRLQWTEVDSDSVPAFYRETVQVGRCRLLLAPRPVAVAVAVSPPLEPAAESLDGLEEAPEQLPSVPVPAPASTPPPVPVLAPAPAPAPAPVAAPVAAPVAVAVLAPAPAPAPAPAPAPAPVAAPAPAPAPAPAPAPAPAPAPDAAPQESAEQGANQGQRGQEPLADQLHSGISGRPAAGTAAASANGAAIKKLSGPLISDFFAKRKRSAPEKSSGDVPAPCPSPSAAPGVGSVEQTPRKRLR
UniProt Q8NBU5, sequence (Q8NBU5 whole entry, looked up): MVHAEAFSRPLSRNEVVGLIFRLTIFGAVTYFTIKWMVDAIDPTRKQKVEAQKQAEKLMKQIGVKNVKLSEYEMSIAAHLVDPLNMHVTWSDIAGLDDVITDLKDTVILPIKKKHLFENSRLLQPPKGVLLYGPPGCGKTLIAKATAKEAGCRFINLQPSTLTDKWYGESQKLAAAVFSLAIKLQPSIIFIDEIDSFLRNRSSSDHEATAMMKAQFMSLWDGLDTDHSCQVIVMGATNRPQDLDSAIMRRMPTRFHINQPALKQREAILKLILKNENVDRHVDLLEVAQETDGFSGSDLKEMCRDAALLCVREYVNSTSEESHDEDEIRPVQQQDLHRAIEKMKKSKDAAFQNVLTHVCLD
UniProt Q13555, sequence (Q13555 whole entry, looked up): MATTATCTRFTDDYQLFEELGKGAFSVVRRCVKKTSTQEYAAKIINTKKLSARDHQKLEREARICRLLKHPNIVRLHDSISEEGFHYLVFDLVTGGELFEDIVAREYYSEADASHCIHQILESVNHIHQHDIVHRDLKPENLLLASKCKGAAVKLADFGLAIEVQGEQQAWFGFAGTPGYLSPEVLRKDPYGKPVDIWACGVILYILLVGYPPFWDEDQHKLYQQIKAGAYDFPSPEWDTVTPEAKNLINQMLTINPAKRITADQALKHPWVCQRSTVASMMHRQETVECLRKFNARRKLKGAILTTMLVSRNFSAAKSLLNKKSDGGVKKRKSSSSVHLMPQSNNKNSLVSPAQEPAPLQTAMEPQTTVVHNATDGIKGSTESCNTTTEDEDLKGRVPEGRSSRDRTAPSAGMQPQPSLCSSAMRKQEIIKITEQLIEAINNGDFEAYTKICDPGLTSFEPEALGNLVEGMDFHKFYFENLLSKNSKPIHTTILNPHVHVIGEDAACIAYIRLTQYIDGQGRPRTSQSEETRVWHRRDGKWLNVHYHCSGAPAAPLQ
UniProt P50750, sequence (P50750 whole entry, looked up): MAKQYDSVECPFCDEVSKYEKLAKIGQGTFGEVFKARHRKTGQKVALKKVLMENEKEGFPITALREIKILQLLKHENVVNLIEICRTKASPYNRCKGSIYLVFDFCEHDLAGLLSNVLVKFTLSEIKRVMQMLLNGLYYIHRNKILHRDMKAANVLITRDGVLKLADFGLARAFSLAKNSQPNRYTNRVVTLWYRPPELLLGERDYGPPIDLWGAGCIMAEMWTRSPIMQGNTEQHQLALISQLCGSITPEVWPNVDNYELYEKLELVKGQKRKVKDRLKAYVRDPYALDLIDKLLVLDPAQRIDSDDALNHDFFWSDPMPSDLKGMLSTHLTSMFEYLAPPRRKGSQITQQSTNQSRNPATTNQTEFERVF
UniProt Q5T9A4, sequence (Q5T9A4 whole entry, looked up): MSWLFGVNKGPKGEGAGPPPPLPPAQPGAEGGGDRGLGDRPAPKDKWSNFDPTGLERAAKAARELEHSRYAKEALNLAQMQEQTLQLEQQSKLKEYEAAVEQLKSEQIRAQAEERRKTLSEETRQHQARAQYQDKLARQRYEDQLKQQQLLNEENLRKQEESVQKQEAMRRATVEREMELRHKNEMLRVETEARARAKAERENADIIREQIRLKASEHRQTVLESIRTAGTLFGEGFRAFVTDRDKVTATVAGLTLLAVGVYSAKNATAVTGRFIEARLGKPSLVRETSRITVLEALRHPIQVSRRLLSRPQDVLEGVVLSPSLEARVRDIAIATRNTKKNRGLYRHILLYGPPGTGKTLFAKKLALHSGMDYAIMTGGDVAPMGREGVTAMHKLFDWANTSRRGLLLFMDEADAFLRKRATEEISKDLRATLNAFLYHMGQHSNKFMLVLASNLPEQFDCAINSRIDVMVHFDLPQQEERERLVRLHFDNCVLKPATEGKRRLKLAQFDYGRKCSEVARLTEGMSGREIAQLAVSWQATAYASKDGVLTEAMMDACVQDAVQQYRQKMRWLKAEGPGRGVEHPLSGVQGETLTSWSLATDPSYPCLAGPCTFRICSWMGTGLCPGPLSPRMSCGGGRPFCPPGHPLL
UniProt P55211, sequence (P55211 whole entry, looked up): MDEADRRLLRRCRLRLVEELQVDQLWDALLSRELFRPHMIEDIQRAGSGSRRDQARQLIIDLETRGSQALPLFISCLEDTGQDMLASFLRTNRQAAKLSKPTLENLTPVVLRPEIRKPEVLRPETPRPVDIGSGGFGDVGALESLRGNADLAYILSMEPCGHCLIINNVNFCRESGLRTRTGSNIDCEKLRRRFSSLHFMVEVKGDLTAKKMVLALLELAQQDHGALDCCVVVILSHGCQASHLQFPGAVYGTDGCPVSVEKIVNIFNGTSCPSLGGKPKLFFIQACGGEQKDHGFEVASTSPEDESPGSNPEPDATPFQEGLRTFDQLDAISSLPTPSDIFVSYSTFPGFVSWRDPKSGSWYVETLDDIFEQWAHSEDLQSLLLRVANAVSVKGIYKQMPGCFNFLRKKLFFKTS
UniProt Q96B23, sequence (Q96B23 whole entry, looked up): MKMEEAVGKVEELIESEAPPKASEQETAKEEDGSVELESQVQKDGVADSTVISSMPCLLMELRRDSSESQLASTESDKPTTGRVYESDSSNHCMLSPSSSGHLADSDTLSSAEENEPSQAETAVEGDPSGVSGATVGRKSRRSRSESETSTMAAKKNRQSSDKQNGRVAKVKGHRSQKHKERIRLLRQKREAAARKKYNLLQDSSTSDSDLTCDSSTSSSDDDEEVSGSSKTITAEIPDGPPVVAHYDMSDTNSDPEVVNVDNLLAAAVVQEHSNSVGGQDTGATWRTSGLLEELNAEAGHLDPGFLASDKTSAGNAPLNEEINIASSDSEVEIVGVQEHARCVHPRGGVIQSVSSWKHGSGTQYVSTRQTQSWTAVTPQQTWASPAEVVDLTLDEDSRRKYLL

Target	log2 fold change (erlotinib)	log2 fold change [1]	log2 fold change [2]	log2 fold change [3]	log2 fold change [4]	log2 fold change [5]	log2 fold change [6]	log2 fold change [7]	log2 fold change [8]	log2 fold change (IRAK-1-4 Inhibitor I)	log2 fold change (ibrutinib)	log2 fold change [9]	log2 fold change (ralimetinib)	log2 fold change [10]	log2 fold change [11]	log2 fold change [12]	log2 fold change [13]	log2 fold change [14]	log2 fold change [15]	log2 fold change [16]
CDK9 isoform 2 (UniProt P50750)	-0.055	-0.054	0.195	0.019	0.02	-0.01	0.019	0.102	0.005	-0.002	-0.042	0.269	0.013	0.026	-0.092	-0.026	-0.021	-0.032	0.004	-0.021
CDK1 (UniProt P06493)	-0.038	0.046	-0.019	-0.031	-0.002	-0.01	-0.051	-0.007	-0.002	-0.017	-0.071	0.433 (active)	0.018	-0.037	-0.026	-0.029	0.01	0.033	0.011	0
AURKA (UniProt O14965)	0.111	-0.028	-0.033	0.008	0	-0.039	0.359	0.483	-0.004	0.129	0.348	0.144	-0.042	0.037	-0.051	0.034	-0.039	-0.042	-0.005	0.007
CHD3 isoform 3 (UniProt Q12873)	0.003	-0.022	-0.025	-0.01	0.003	0.002	-0.017	-0.058	0.005	-0.032	-0.003	0.021	-0.01	-0.021	-0.001	0.019	-0.018	0	-0.013	0.007
CDKN1C (UniProt P49918)	-0.021	0.34	-0.015	-0.159	0.065	-0.032	-0.461 (active)	0.053	0.009	0.069	0.002	-0.001	0.055	-0.045	0.077	0.017	0.006	-0.032	0.023	0.005
CHCHD1 (UniProt Q96BP2)	-0.002	-0.7	0.029	-0.053	0.005	0.021	-0.002	0.04	0.043	0.068	-0.004	0.021	0.047	-0.101	-0.059	0	-0.081	-0.014	-0.032	-0.055
ATG13 isoform 2 (UniProt O75143)	0.019	-0.055	-0.033	0.021	-0.001	-0.004	0.02	-0.031	0.019	0.006	0.01	0.011	-0.003	-0.018	0.004	0	-0.006	0.048	-0.024	0.016
CDC45 isoform 3 (UniProt O75419)	0.035	-0.008	-0.065	0.029	-0.005	-0.022	-0.017	-0.014	-0.004	0.066	0.034	0.045	0.014	0.021	-0.005	0.036	-0.006	-0.032	0.031	-0.004
CASP9 (UniProt P55211)	-0.007	0.008	0.008	0.03	0.069	-0.002	-0.008	0.014	0.006	0.034	-0.039	-0.06	0.04	-0.06	-0.017	0.01	-0.003	-0.01	0.011	-0.012
CALM2 (UniProt P0DP24)	-0.089	0.042	0.062	0.028	-0.117	0.094	0.001	0.039	0.118	0.221	0.262	0.004	-0.014	-0.238	-0.07	-0.044	-0.101	-0.013	-0.099	0.004
ATG4B (UniProt Q9Y4P1)	0.012	0.002	-0.022	-0.024	0.028	-0.019	-0.007	0.008	-0.004	0.019	0.037	0.021	0.016	-0.028	-0.019	-0.014	0.033	0.005	0.046	0.013
ATAD1 (UniProt Q8NBU5)	0.004	0.046	-0.016	0.027	-0.059	-0.041	0.004	-0.029	0.015	0.063	0	0.008	0.245	-0.059	0.016	-0.165	-0.059	-0.003	-0.01	0.03
ATAD3B (UniProt Q5T9A4)	-0.016	0.031	-0.111	0.029	0.019	-0.017	0.096	0.018	-0.009	0.032	-0.054	0.018	-0.027	-0.069	-0.012	-0.026	-0.028	-0.03	0.045	0.015
CAMK2G isoform 8 (UniProt Q13555)	0.009	-0.193	0.027	-0.094	0.018	-0.027	0.116	0.026	0.044	0.036	0.036	0.173	-0.022	0.009	-0.001	-0.019	0.073	-0.03	0.05	-0.027
C18orf25 (UniProt Q96B23)	-0.025	-0.315	-0.086	0.015	0.001	0.003	0.004	0.005	0.029	0.114	0.114	0.026	0	-0.276 (active)	-0.038	0.073	-0.008	0.04	-0.091	-0.065
